Source: PubChem (National Center for Advancing Translational Sciences (NCATS))
Cycloheximide cs: counter-screen for Shiga toxin inhibitors: cycloheximide protein synthesis inhibition; max response, %; 300,000 tested, 12% active; cell reporter, cycloheximide protein synthesis inhibition counterscreen; in the data active = max response mostly above about 13%, no sharp cut-off; inactive = mostly below about 14%; also: read at 38.3 µM for the half of the compounds with a filed dose; 0% is about no effect
TbPYK inhibitor: blocks Trypanosoma brucei pyruvate kinase | TbPYK enzyme, Kinase-Glo Plus ATP luminescence, 45 min | Potency, µM (titrated, usually from 76.8 µM), for inactives: top-dose activity, negative = inhibition, actives largely listed as inhibitors | 410,000 tested, 0.12% active | AID 624173; also: potency is read from the fitted curve at half-maximal effect; % is scaled to controls: 0 for no effect and ±100 for the full control effect; nearly all actives have a fitted effect of over 50% in size
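Glycolytic pyruvate kinase of T. brucei was incubated with substrate, test compound and 130 uM ADP for 45 minutes at room temperature. Luminescent Kinase-Glo Plus signal was measured after 10 minutes.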
FBPA Giardia inh: Giardia lamblia aldolase inhibition; A8B2U2; purified Giardia FBPA; Potency, µM (titrated, usually from 59.6 µM), inactives show at the highest dose activity, negative = inhibition, most hits filed as inhibitors; 290,000 tested, 0.71% active; AID 2451; also: potency is read from the fitted curve at half-maximal effect; % is scaled to controls: 0 for no effect and ±100 for the full control effect; nearly all actives have a fitted effect of over 55% in size
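Giardia FBPA (40 nM reagent) was preincubated 10 min at RT with compound (up to 57.5 uM final), then substrate plus GAPDH/TPI/NAD/arsenate coupling system with diaphorase/resazurin was added; resorufin fluorescence (525/598 nm) was read after 20 min.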
RE007 growth inh: less growth of the S. pombe RE007 Vpr strain. S. pombe RE007 Vpr strain, BacTiter-Glo ATP luminescence, 24 h. Potency, µM (doses to about 92.2 µM), inactives show top-dose activity change, negative = less growth, most hits filed as inhibitors. 360,000 tested, 0.21% active; active = well fitted falling curve with a large enough effect; inconclusive = small, poorly fitted or top-dose-only effect; inactive = no such curve, though single readings can be large or run the other way; also: potency is read from the fitted curve at half-maximal effect; % is scaled to controls: 0 for no effect and ±100 for the full control effect; nearly all actives have a fitted effect of over 50% in size
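Fission yeast strain RE007, carrying one chromosomally integrated HIV-1 vpr copy, was seeded at OD 0.01 in PMG+AL medium with 23 nL pinned compound. After 24 h at 30 °C and 99% humidity, viability was read by BacTiter-Glo luminescence.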
Shiga inhibitor: Shiga toxin inhibition | Vero cells, Shiga toxin protein synthesis inhibition reporter | inhibition, % at 38.7 µM | 290,000 tested, 9.2% active; in the data active = inhibition mostly above about 28%, no sharp cut-off; inactive = mostly below about 43%; also: 0% is about no effect
LmPK inhibitor: blocks Leishmania mexicana pyruvate kinase activity. 290,000 tested, 0.37% active. AID 1721. Q27686. Potency, µM (series often up to 57.5 µM), without a hit: at the highest dose activity change, negative = inhibition, most hits filed as inhibitors. purified LmPK, Kinase-Glo ATP luminescence, 1 h; also: potency is read from the fitted curve at half-maximal effect; % is scaled to controls: 0 for no effect and ±100 for the full control effect
Target sequence (Q27686 whole entry, looked up): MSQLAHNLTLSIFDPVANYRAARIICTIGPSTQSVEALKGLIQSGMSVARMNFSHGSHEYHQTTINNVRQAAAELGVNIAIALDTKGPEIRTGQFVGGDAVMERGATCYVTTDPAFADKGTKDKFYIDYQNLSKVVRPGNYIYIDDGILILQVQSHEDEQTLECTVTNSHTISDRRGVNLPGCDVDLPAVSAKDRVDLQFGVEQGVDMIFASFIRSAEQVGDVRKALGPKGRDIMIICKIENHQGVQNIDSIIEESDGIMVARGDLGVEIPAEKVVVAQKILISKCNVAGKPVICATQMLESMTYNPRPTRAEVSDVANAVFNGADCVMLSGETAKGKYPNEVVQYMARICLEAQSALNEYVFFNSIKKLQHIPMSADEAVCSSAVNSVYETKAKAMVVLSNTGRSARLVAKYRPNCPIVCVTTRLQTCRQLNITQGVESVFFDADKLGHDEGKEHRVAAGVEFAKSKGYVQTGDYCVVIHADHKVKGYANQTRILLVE
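Kinase-Glo luminescence read after 1 h RT reaction of 0.1 nM LmPK with 0.5 mM PEP and 0.1 mM ADP. Activity scaled between uninhibited and enzyme-free controls.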
An asterisk follows results filed as active; ? = inconclusive; nt = no result shown; + = active, no number; [ ] = remark or other dose. Shown is part of a subset that was picked to be rich in hits. Unless noted, calls follow the shape of the dose curve; as a rule, active = well fitted curve in the direction sought with a large enough effect; inconclusive = small, poorly fitted or top-dose-only effect, or another doubt; inactive = no such curve, though single readings can be large; an effect the other way counts as inactive or inconclusive.

SMILES	Cycloheximide cs	TbPYK inhibitor	FBPA Giardia inh	RE007 growth inh	Shiga inhibitor	LmPK inhibitor
O=C(Nc1ccccc1)c1cn2ccccc2n1	7	-22%	-4%	-18%	7	16µM*
CC[N+](CC)(CC)CC(=O)Nc1ccc(SC(F)F)cc1	9	0%	2%	1%	25	9%
Oc1ccc(Br)cc1/C=N/N1CCCCC1	52*	-11%	0%	-20%	82*	?
O=C(O)CO	-6	nt	0%	nt	22	nt
CC1(C)O[C@H]2C[C@@H]3[C@H]4CCC5=CC(=O)C=C[C@]5(C)[C@@]4(F)[C@@H](O)C[C@]3(C)[C@]2(C(=O)CO)O1	-3	-17%	-2%	nt	7	nt
Cc1ccccc1OC(C)c1nc(-c2ccccc2)no1 (stereo unspecified)	38*	5%	4%	-2%	48	-3%
Cc1c(C(=O)OCC(=O)Nc2ccc(C(N)=O)cc2)cccc1[N+](=O)[O-]	4	1%	0%	13%	-11	0%
CCC(=O)NC[C@H](Cc1ccc(OCCc2nc(-c3ccccc3)oc2C)cc1)N/C(C)=C\C(=O)c1ccc(C(F)(F)F)cc1	11	nt	-21%	nt	15	nt
Cc1ccc(N=Nc2ccc3ccccc3c2O)cc1	44*	-17%	-20%	-10%	nt	-18%
COc1cccc(OCCSc2nc(N)cc(N)n2)c1	38*	1%	-5%	-9%	81	-17%
O=C(N/N=C/c1ccc(-c2cccc(C(F)(F)F)c2)o1)c1ccccc1Br	11*	2%	0%	-15%	74*	-1%
COC(=O)c1ccccc1CSc1nsc(C)c1C#N	-3	-23%	-3%	-6%	3	5%
c1ccc(CSc2nnc(-c3cccs3)o2)cc1	46*	0%	-3%	9%	101*	3%
COc1ccc(S(=O)(=O)Nc2c(O)c3ccccc3oc2=O)cc1	15*	-1%	-3%	1%	69*	8%
Cc1ccc2c(c1)C(=O)OC(C(=O)Nc1ccc(C(=O)O)cc1)C2 (stereo unspecified)	nt	4%	nt	nt	nt	nt
O=C(Cn1ncc2c1-c1ccccc1OC2)N(Cc1ccco1)C1CCCCC1	-3	-5%	6%	0%	-9	-1%
Cc1ccc(C2=NN(C(=O)CSc3nc4ncc(Cl)cc4[nH]3)C(c3ccco3)C2)cc1 (stereo unspecified)	14*	1%	-14%	13%	27	1%
CCOc1ccc(CNC(=O)c2cnc3sc(N4CCC(C)CC4)nn3c2=O)cc1OC	nt	2%	nt	nt	nt	nt
Cc1ccc(NC(=O)Cc2ccc(NC(=O)N3CCCCc4ccccc43)cc2)cc1Cl	nt	-1%	nt	nt	nt	nt
Cc1ccc(C(=O)N/N=C2\CCc3ccccc32)c(C)c1	63*	-8%	24%	0%	152*	-11%
O=C(COC(=O)CNS(=O)(=O)c1ccc2ccccc2c1)Nc1ccc2c(c1)OCO2	-3	-7%	-2%	4%	-9	5%
COc1ccc(C2c3cc(OC)c(OC)cc3Cc3c4cc(OC)c(OC)cc4cc[n+]32)cc1OC (stereo unspecified)	nt	nt	1%	nt	nt	nt
CC(C)OC(=O)c1ccc(NC(=O)C2C3CC4OC(=O)C2C4C3)cc1 (stereo unspecified)	33*	-4%	6%	0%	60*	-2%
CCN(CC)c1ccc(NC(=O)c2cnn(CC)c2)cc1	44*	-18%	nt	-5%	100*	-7%
O=C(Nc1ccc2c(c1)OCCO2)C(=S)NCc1ccccc1	49*	-1%	-5%	3%	82*	-4%
SMILES	Cycloheximide cs	TbPYK inhibitor	FBPA Giardia inh	RE007 growth inh	Shiga inhibitor	LmPK inhibitor
CCc1ccc(OC(C)C(=O)N(Cc2ccco2)C2CCS(=O)(=O)C2)cc1 (stereo unspecified)	-2	-4%	4%	-1%	24	-4%
C(#Cc1ccccc1)CN1CCCCC1	15	6%	-7%	4%	10	-2%
O=C(Nc1ccc2c(c1)OCO2)c1cccc(F)c1	34*	-4%	3%	2%	75*	?
Oc1ccccc1CNc1ccc2c(c1)OCCO2	41*	-22%	-10%	-9%	67*	-4%
Cc1cc(C)c(S(=O)(=O)N2CCOC2CNC(=O)C(=O)NCCN2CCOCC2)c(C)c1 (stereo unspecified)	-2	3%	-5%	-2%	-1	-6%
Cc1cc(C)nc(NS(=O)(=O)c2ccc(NC(=O)c3nc(SC(C)C)ncc3Cl)cc2)n1	nt	1%	nt	nt	nt	nt
